Compounds with a hit are over-represented: about 3.3% of the library has one in this group of screens.
AmpC no deterg = qHTS Inhibitors of AmpC Beta-Lactamase (assay without detergent) | Potency, µM (doses to about 57.1 µM), for the others: at the highest dose activity change, negative = inhibition, most hits filed as inhibitors | 0.52% of 330,000 active | AmpC nitrocefin hydrolysis, absorbance 480 nm, 0.0001% Triton | P00811;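 also: plate controls were no compound for no effect and no enzyme for full effect; nearly all actives have a fitted effect of over 20% in size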
Target sequence (P00811 whole entry, looked up): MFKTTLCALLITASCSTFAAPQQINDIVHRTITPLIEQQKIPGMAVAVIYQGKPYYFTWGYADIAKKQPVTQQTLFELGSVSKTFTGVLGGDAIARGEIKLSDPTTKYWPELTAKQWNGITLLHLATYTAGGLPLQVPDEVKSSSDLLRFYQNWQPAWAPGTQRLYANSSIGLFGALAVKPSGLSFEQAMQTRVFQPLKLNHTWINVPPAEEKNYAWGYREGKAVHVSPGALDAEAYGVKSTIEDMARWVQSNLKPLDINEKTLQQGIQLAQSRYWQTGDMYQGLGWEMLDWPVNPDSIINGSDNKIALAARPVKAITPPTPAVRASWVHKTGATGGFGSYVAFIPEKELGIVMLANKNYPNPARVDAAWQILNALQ
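AmpC (5.3 nM in the dispensed reagent) in 20 mM phosphate pH 7.0 with 0.01% (detergent screen) or 0.0001% Triton X-100 was preincubated with compounds for 15 min at room temperature. Nitrocefin was then added from an 800 uM solution, and hydrolysis was followed at 480 nm.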
Sm TGR inh = qHTS Assay for the Inhibitors of Schistosoma Mansoni Peroxiredoxins | Schistosoma mansoni thioredoxin glutathione reductase (TGR), Q962Y6 | purified TGR, DTNB reduction, TNB absorbance 405 nm | Potency, µM (highest dose often 114 µM), for the others: at the top dose activity change, negative = inhibition, hits mostly inhibitors | 3% of 360,000 active; also: nearly all actives have a fitted effect of over 60% in size
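Kinetic colorimetric format: TGR-catalysed, NADPH-driven DTNB reduction monitored via TNB absorbance. Enzyme dispensed at 20 nM; compound exposure 15 min at room temperature before reaction start.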
AmpC detergent = qHTS Inhibitors of AmpC Beta-Lactamase (assay with detergent). AmpC hydrolysis of nitrocefin, absorbance 480 nm, 0.01% Triton. Potency, µM (top dose mostly 114 µM), for inactives: top-dose activity change, negative = inhibition, most hits filed as inhibitors. P00811. 0.041% of 370,000 active;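 also: 0% = no-compound wells and -100% = no-enzyme wells; nearly all actives have a fitted effect of over 25% in size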
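AmpC (5.3 nM in the dispensed reagent) in 20 mM phosphate pH 7.0 with 0.01% (detergent screen) or 0.0001% Triton X-100 was preincubated with compounds for 15 min at room temperature. Nitrocefin was then added from an 800 uM solution, and hydrolysis was followed at 480 nm.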
The depositor's hits bear a star; [ ] = another dose, or the depositor's remark. Calls follow the shape of the dose curve; as a rule, active = well fitted curve in the direction sought with a large enough effect; inconclusive = small, poorly fitted or top-dose-only effect, or another doubt; inactive = no such curve, though single readings can be large; an effect the other way counts as inactive or inconclusive. Unless noted, % is scaled to controls: 0 for no effect and ±100 for the full control effect; potency is read from the fitted curve at half-maximal effect.

`CCOC(=O)N1CCN(C(=O)CSc2cc(C)nc3c(-c4ccccc4OC)c(C)nn23)CC1` gave AmpC no deterg 162%, Sm TGR inh -23% and AmpC detergent -6%.
COc1ccc(CCNCc2cc(C)n(-c3ccc(OC)cc3)c2C)cc1 was read as AmpC no deterg 29%, Sm TGR inh 50µM* and AmpC detergent -10%.
Cn1nc([N+](=O)[O-])nc1Sc1ccc(Cl)cc1 was read as AmpC no deterg -20%, Sm TGR inh inconclusive and AmpC detergent -8%.
Screening CC(/C=C/c1ccco1)=N\NC(=O)c1cc(Cl)ccc1O returned AmpC no deterg -53%, Sm TGR inh 8.9µM* and AmpC detergent 0%.
For COCCn1c(C)cc(O)c(C(c2ccc(Cl)cc2)N2CCN(c3ccccc3)CC2)c1=O (configuration not stated) the results were Sm TGR inh 2.8µM* and AmpC detergent 6%.
Screening CCOc1ccc(CCNC(=O)CCS(=O)(=O)c2ccc(C)cc2)cc1OCC returned AmpC no deterg 29%, Sm TGR inh 32µM* and AmpC detergent 1%.
CCN(c1ccccc1)S(=O)(=O)c1nnc(NC(=O)CC(C)C)s1 was read as AmpC no deterg -16%, Sm TGR inh 7% and AmpC detergent -5%.
Screening Cc1ccc(/C=C/C(=O)Nc2ncc(C)s2)o1 returned AmpC no deterg -27%, Sm TGR inh 25µM* and AmpC detergent -1%.
Cc1cc(C(=O)Cn2ncc(Cl)c(Cl)c2=O)c(C)n1CC(F)(F)F was read as AmpC no deterg -50%, Sm TGR inh 45µM* and AmpC detergent -5%.
COc1cc(OC)cc(C(=O)NNC(=O)CCc2nc3ccccc3c(=O)[nH]2)c1 was read as AmpC no deterg -16%, Sm TGR inh -1% and AmpC detergent 7%.
CCOC(=O)c1c(C)[nH]c(C)c1C(=O)COC(=O)/C=C/c1ccc(OC)cc1 was read as AmpC no deterg -13%, Sm TGR inh -4% and AmpC detergent 0%.
Cc1ccccc1CNC(=O)C(=O)NCC(c1ccco1)S(=O)(=O)c1cccs1 (configuration not stated) was read as Sm TGR inh inconclusive and AmpC detergent -5%.
`CCOc1ccc(CCNC(=O)c2ccc3c(c2)NC(=O)C2CCCN32)cc1OCC` (configuration not stated) gave AmpC no deterg -15%, Sm TGR inh 50µM* and AmpC detergent -10%.
Screening CCSc1nnc(N2C(=O)c3ccc(C(=O)c4ccc(C(=O)O)cc4)cc3C2=O)s1 returned AmpC no deterg -3%, Sm TGR inh -24% and AmpC detergent 5%.
For O=C(CCNS(=O)(=O)c1ccc(Br)cc1)NCc1ccc(F)cc1 the results were AmpC no deterg -7%, Sm TGR inh 25% and AmpC detergent -9%.
Screening CCOC(=O)C1CCN(c2nc3c(S(=O)(=O)c4ccccc4)nnn3c3ccc(Cl)cc23)CC1 returned Sm TGR inh 5% and AmpC detergent 4%.
`O=C(O)c1cccc(NS(=O)(=O)/C=C/c2ccccc2)c1` gave AmpC no deterg -13%, Sm TGR inh 0% and AmpC detergent inconclusive.
CCC(C(=O)OCC(=O)N1C(C)CCCC1C)c1ccccc1 (configuration not stated) was read as AmpC no deterg 12%, Sm TGR inh 11% and AmpC detergent 4%.
O=C(O)c1cc(-c2ccc(/C=C3/SC(=S)N(Cc4ccccc4)C3=O)o2)ccc1Cl was read as AmpC no deterg -42%, Sm TGR inh 25µM* and AmpC detergent -3%.
Screening COc1ccc(S(=O)Cc2ccc(C(=O)NCc3cccc(OC)c3)o2)cc1 (configuration not stated) returned AmpC no deterg -6%, Sm TGR inh 25µM* and AmpC detergent 0%.
For CCOCCCNC(=O)c1cc(=O)n(Cc2cccc(C)c2)c2ccccc12 the results were AmpC no deterg 102%, Sm TGR inh -15% and AmpC detergent 2%.
Screening COc1ccc(N2Cc3ccccc3C2)cc1Cl returned AmpC no deterg -30%, Sm TGR inh 32µM* and AmpC detergent inconclusive.
COc1cccc(N2CCN(C(=O)Cn3ncc4c(=O)oc5ccccc5c43)CC2)c1 was read as Sm TGR inh 6% and AmpC detergent 10%.
`Cc1cccc(N2CCN(C(=O)C(Cc3ccccc3)n3cccc3)CC2)c1C` (configuration not stated) gave AmpC no deterg 1µM*, Sm TGR inh 2% and AmpC detergent inconclusive.
For COc1ccc(NC(=O)CCc2c(C)nc3c(c2C)c(=O)n(C)c(=O)n3C)cc1OC the results were Sm TGR inh 0% and AmpC detergent 10%.
CCOC(=O)c1c(NC(=O)CSc2nnc(-c3c[nH]c4ccccc34)n2CCOC)sc2c1CCCC2 was read as AmpC no deterg -7%, Sm TGR inh -12% and AmpC detergent inconclusive.
Screening Oc1ccc(/C=N/NC(=S)N2CCOCC2)cc1 returned AmpC no deterg -29%, Sm TGR inh 1% and AmpC detergent -3%.
CCOC(=O)C(NS(=O)(=O)c1ccccc1)(C(F)(F)F)P(=O)(OCC(C)C)OCC(C)C (configuration not stated) was read as AmpC no deterg 9%, Sm TGR inh 18µM* and AmpC detergent inconclusive.
For COc1cccc(OC)c1C(=O)OCC(=O)NCc1ccco1 the results were AmpC no deterg -2%, Sm TGR inh 50µM* and AmpC detergent -15%.
For c1ccc(Nc2c(-c3ccco3)nc3ccccn23)cc1 the results were AmpC no deterg -26%, Sm TGR inh -33% and AmpC detergent -6%.
Cc1ccc(CN2CCN(/N=C/c3ccc(O)c(O)c3)CC2)cc1 was read as AmpC no deterg -18%, Sm TGR inh 32µM* and AmpC detergent inconclusive.
Screening O=C(NC(Cc1ccccc1)C(=O)NC(Cc1ccccc1)C(=O)O)c1ccccc1 (configuration not stated) returned AmpC no deterg -28%, Sm TGR inh 28µM* and AmpC detergent -1%.
CC(=O)C(Sc1nn(C)c(=S)s1)C(=O)Nc1ccccc1 (configuration not stated) was read as AmpC no deterg -34%, Sm TGR inh 25µM* and AmpC detergent -4%.
Cc1cccc(N2C(=O)CSC23C(=O)N(Cc2cccc(C(F)(F)F)c2)c2ccccc23)c1 (configuration not stated) was read as Sm TGR inh 8% and AmpC detergent 0%.
Cc1ccc(C(=O)NCc2ccccn2)o1 was read as AmpC no deterg -1%, Sm TGR inh 4% and AmpC detergent -9%.
COc1ccc(NC(=O)c2cc3c([nH]c4ccccc43)c(C)n2)cc1 was read as AmpC no deterg 8.9µM*, Sm TGR inh 1% and AmpC detergent -7%.
For O=C(O)c1cc(-c2ccc(Cl)cc2)n(-c2cccc(Cl)c2)n1 the results were AmpC no deterg -19%, Sm TGR inh -15% and AmpC detergent -8%.
Screening CCCn1ncc(CN2CCC(Oc3ccc(C(=O)N4CCCC4)cc3)CC2)c1C returned AmpC no deterg -2%, Sm TGR inh -11% and AmpC detergent -12%.
For Cc1cc(C)c2c(=O)n(CC(=O)NC3CCCC3)sc2n1 the results were AmpC no deterg -28%, Sm TGR inh inconclusive and AmpC detergent inconclusive.

Screening data as filed in PubChem BioAssay.
